The campaign covered roughly 310,000 compounds. About 1,200 (0.39%) were called active. Only a sample is shown. Potency and affinity values are given separately. A number with no mark means an inactive call. No rule for the calls is given here.
Target: Large T antigen (Simian virus 40) (UniProt P03070)
Assay: TAg ATPase/helicase activity blockers – biochemical (AID 1903)
Settings: SV40 large T antigen ATPase/helicase inhibition assay; at 20 µM; active compounds read high

Sequence of Large T antigen (Simian virus 40) (P03070 whole entry, looked up): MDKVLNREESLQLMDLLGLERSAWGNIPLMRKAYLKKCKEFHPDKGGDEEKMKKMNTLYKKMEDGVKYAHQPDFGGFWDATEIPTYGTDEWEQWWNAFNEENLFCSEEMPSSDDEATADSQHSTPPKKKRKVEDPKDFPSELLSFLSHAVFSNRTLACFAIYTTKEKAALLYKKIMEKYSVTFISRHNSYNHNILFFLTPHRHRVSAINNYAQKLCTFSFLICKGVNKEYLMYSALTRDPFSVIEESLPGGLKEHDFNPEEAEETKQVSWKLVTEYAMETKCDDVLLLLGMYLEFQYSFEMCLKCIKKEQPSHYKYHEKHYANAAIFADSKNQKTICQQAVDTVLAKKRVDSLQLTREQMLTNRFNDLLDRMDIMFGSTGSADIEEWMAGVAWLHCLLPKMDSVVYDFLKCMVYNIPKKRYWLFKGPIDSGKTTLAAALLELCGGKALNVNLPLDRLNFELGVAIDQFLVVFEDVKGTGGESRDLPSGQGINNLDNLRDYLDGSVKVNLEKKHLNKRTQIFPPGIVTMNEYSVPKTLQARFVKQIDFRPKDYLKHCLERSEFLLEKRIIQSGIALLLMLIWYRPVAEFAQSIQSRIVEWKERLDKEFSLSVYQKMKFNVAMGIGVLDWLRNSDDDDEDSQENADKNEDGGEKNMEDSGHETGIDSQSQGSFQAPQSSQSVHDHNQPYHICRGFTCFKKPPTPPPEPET

Compound	inhibition
COc1cc(CN2CCCC(C(=O)Nc3ccccc3Oc3cccnc3)C2)ccc1F (stereo not drawn)	7.89%
CCOC(=O)c1[nH]c2c(c1-c1ccccc1)C(=O)CC(c1ccc(OCC)cc1)C2 (stereo not drawn)	-10.4%
C=CCOc1ccc(CNCc2cccnc2)cc1	2.27%
Cn1c(N2CCN(C(c3ccccc3)c3ccccc3)CC2)nc2ccccc21	0.51%
Cc1cc2nc3c(c(C(F)(F)F)n2n1)CCCC3	3.17%
COc1cc(/C=C2\CCCc3c2nc2ccccc2c3C(=O)O)cc(OC)c1O	30.3%
COc1ccc(/C=C2\CCc3c2nc2ccccc2c3C(=O)O)cc1OC	6.95%
COc1cccc(N2CC(NS(=O)(=O)c3ccc4ccccc4c3)CC2=O)c1 (stereo not drawn)	11%
Nc1ccccc1SSc1ccccc1N	22.8%
Cc1ccc(O)c(Sc2cc(C)ccc2O)c1	5.68%
O=S(=O)(c1ccc(-c2cnc(C3CC3)o2)cc1)N1CCN(c2ccccc2)CC1	7.98%
O/N=C1\CCCc2ccc(Cl)cc21	3.89%
Cc1cc(C)n(CCc2nc(-c3ccc(C)o3)cs2)n1	28.1%
Cc1cc(C)n(CCc2nc(-c3cccs3)cs2)n1	0.46%
CC(O)c1nc2cc([N+](=O)[O-])ccc2n1Cc1ccccc1 (stereo not drawn)	7.32%
O=C(/C=C/c1cccc(Cl)c1)NCc1cccs1	-0.755%
COc1ccc(NC(=O)COc2ccc(C)c(C)c2)cc1S(=O)(=O)N1CCCCC1	5.04%
Cc1cccc(OCCn2ccnc2)c1C	12.1%
CC(C)Cn1c(=O)c(C(=O)NCc2ccc3c(c2)OCO3)c(O)c2ccccc21	-14.6%
CCOC(=O)C1(C)C=C(Nc2ccc(C)cc2)C(=O)N1c1ccc(C)cc1 (stereo not drawn)	12.1%
CCOC(=O)C1(C)C=C(Nc2ccc(NC(C)=O)cc2)C(=O)N1c1ccc(NC(C)=O)cc1 (stereo not drawn)	6.98%
COc1ccc(C)c2sc(=NC(=O)c3cccc(N4C(=O)CCC4=O)c3)n(C)c12	14.4%
COC(=O)c1c(C(=O)OC)c2ccccn2c1C(=O)c1ccccc1	10.4%
Cc1ccc(N=C(N)N=C(N)N)cc1	6.91%

Compound	inhibition
Cc1ccc(-c2nc(C=Nc3ccc(O)cc3)c(O)o2)cc1	23.6%
O=C1CC(NS(=O)(=O)c2cc(F)ccc2F)CN1c1cccc(F)c1 (stereo not drawn)	4.86%
CCc1ccc[n+](-c2nc3ccccc3nc2C(=C=[N-])C#N)c1	11.3%
CN1CCN(C(=O)c2cccn(Cc3ccc(C(F)(F)F)cc3)c2=O)CC1	2.45%
COc1ccc(OC)c(C2CC(=O)N3CN(c4cccc(Cl)c4)CSC3=C2C#N)c1 (stereo not drawn)	21.8%
COc1ccc(C2CC(=O)N3CN(Cc4ccco4)CSC3=C2C#N)cc1 (stereo not drawn)	36.8%
COc1ccc(C2CC(=O)N3CN(c4ccc(C)c(Cl)c4)CSC3=C2C#N)cc1 (stereo not drawn)	34.4%
COc1ccc(OC)c(C2CC(=O)N3CN(c4ccccc4)CSC3=C2C#N)c1 (stereo not drawn)	35.4%
N#CC1=C2SCN(c3ccccc3)CN2C(=O)CC1c1cccs1 (stereo not drawn)	25.3%
CCOC(=O)c1ccc(N2CSC3=C(C#N)C(c4ccc(OC)cc4OC)CC(=O)N3C2)cc1 (stereo not drawn)	31%
COc1cccc(C2CC(=O)N3CN(c4cccc(Cl)c4C)CSC3=C2C#N)c1OC (stereo not drawn)	25.5%
CCOC(=O)c1ccc(N2CSC3=C(C#N)C(c4cccs4)CC(=O)N3C2)cc1 (stereo not drawn)	28.9%
COc1ccc(-c2nn(-c3ccccc3)cc2/C=C/C(=O)O)cc1[N+](=O)[O-]	18.4%
C#CCOCCOCCOCCNc1nc(N2CCN(C(=O)[C@H]([C@@H](C)CC)n3cc([C@@H](N)CC(C)C)nn3)CC2)nc(N2CCN(C(=O)[C@H]([C@@H](C)CC)n3cc([C@@H](N)CC(C)C)nn3)CC2)n1	3.81%
CC(C)c1ccc(NC(=O)CSc2ncccc2C(=O)Oc2cccc([N+](=O)[O-])c2)cc1	16.9%
CCc1cc2c3c([nH]c2cc1S(=O)(=O)N1CCC2(CC1)OCCO2)CCCC3=O	-0.36%
CCN(C(=O)Cn1cnc2c(nc3n2CCCCC3)c1=O)c1cccc(Cl)c1	18.9%
C#CCn1c(=NC(=O)c2cc(-c3cccs3)nc3ccccc23)sc2cc(S(N)(=O)=O)ccc21	8.04%
O=C(O)C1CCCCC1C(=O)Nc1ccc(OCc2ccccc2)cc1 (stereo not drawn)	9.44%
COc1cc(/C=C/c2nc3ccccc3c(=O)[nH]2)cc(Br)c1O	-2.29%
CCOC(=O)c1[nH]c2ccccc2c1NC(=O)CC(C)(C)C	-0.46%
O=C(O)CCC(=O)Nc1ccc(Cc2ccc(NC(=O)CCC(=O)O)cc2)cc1	5.94%
O=C(O)CCC(=O)Nc1ccc(F)cc1	12.5%
CC1CCCC(NC(=O)C2CCN(S(=O)(=O)c3cnc[nH]3)CC2)C1C (stereo not drawn)	10.4%

Compound	inhibition
COc1ccccc1N1CCN(S(=O)(=O)c2cc(C(F)(F)F)cc(C(F)(F)F)c2)CC1	4.92%
CCOC(=O)C1(C)NC(c2ccc(O)cc2)C2C(=O)N(c3ccccc3)C(=O)C21 (stereo not drawn)	2.88%
O=C(Nc1ccc2nc(-c3cccs3)c(-c3cccs3)nc2c1)NC1CC1	-4.56%
O=C(NCCO)Nc1ccc2nc(-c3ccco3)c(-c3ccco3)nc2c1	52.6%
O=[N+]([O-])c1ccc(/C=N/N2CCN(Cc3ccccc3)CC2)cc1	8.88%
CCOC(=O)/C=C/c1cnn(-c2ccccc2)c1	-1.48%
CCN(CC)c1ccc(C(=O)N/N=C/c2ccc(OC)cc2OC)cc1	0.86%
O=C1NN(c2ccc(F)cc2)C(=O)/C1=C\c1cnn(-c2ccccc2)c1	2.23%
Cc1ccccc1N1C(=O)c2cccc3cccc(c23)C1=O	4.81%
CCN(CC)c1ccc(C=O)c(OC)c1	11.8%
CN(C)c1ccc(/C=N/N2C(=O)c3ccccc3C2=O)cc1	21.5%
COCCNC(=O)CN1CCC(NC(=O)Nc2ccc(C(F)(F)F)cc2)CC1	27.4%
Cc1cc(C)nc(NNC2=CC(=[N+]3CCCCC3)CC(C)(C)C2)n1	3.95%
CNC(=O)COC(=O)CNC(=O)c1cc(Cl)cc([N+](=O)[O-])c1	6.1%
C=CCn1c(SCc2cccc(OC)c2)nnc1-c1ccncc1	5.97%
CCc1ccc(C2CC(c3ccc(Cl)cc3)=NNC2=O)cc1 (stereo not drawn)	-1.48%
COc1ccccc1N1CCN(c2nccc(C)n2)CC1	11.9%
Cc1ccnc(N2C3CCC2CC(O)(c2ccccc2)C3)n1 (stereo not drawn)	2.55%
O=C1CCCN1c1nccs1	4.21%
O=c1c2ccccc2c(C=Nc2ccccc2O)c(O)n1-c1nccs1	15.8%
O=C(NCCc1c[nH]c2ccccc12)C1CCN(S(=O)(=O)c2ccccc2F)CC1	10.5%
COc1ccc(S(=O)(=O)Cc2ccc(C(=O)NCc3ccccc3)o2)cc1	7.39%
Cc1c([N+](=O)[O-])cc(S(=O)(=O)Nc2ccncc2)cc1[N+](=O)[O-]	1.66%
COc1ccc(/C=C/CN2CCN(Cc3ccc(F)cc3)C(CCO)C2)cc1 (stereo not drawn)	10.1%

Compound	inhibition
O=C1/C(=C\c2ccco2)SC(=S)N1c1ccccc1	21.4%
O=C1S/C(=C\C=C\c2ccco2)C(=O)N1c1ccccc1	20.3%
COC(=O)C1=C(C)N(c2ccc(C)c(C)c2)/C(=C/c2ccco2)C1=O	13.5%
CCOC(=O)C1=C(C)N(c2ccc(C)c(C)c2)C(=O)/C1=C\c1ccco1	7.58%
O=C1NC(=O)N(c2ccccc2)C1=O	28.5%
Nc1ccc2c3c(cccc13)C(=O)N(c1ccccc1)C2=O	6.29%
O=C1N/C(=C/c2ccc(N3CCCC3)cc2)C(=O)N1c1ccccc1	1.12%
O=C1NC(=S)N/C1=C/C=C/c1ccccc1	-22.6%
O=C(OCc1ccccc1)N1CCOCCN(C(=O)OCc2ccccc2)CCOCC1	0.08%
c1ccc(N2CCN(c3nc(-c4cccs4)nc4ccccc34)CC2)cc1	17.6%
COC(=O)c1cccc(C(=O)N2CCCC(C(=O)c3ccccc3OC)C2)c1 (stereo not drawn)	2.9%
Cc1ccccc1CCNC(=O)Cn1ccc2cc(S(=O)(=O)N3CCCC3)ccc21	11.1%
CCN(Cc1ccccc1)C(=O)CCS(=O)(=O)c1ccc2c(c1)NC(=O)CO2	6.63%
CN(C)c1ccc(/C=N/NC(=O)Cn2nnc3ccccc32)cc1	14.7%
COc1cccc(/C=N/NC(=O)CCn2nnc3ccccc32)c1	9.43%
COc1ccc(Cn2nnc3ccccc32)cc1	0.77%
COc1cccc(/C=N\NC(=O)Cn2nnc3ccccc32)c1O	34.8%
COc1ccc(/C=N/NC(=O)C(C)n2nnc3ccccc32)cc1OC (stereo not drawn)	-3.35%
COc1cccc(/C=N/NC(=O)C(C)n2nnc3ccccc32)c1 (stereo not drawn)	23.4%
COc1cc(Cn2nnc3ccccc32)cc(Br)c1O	29.6%
COc1ccc(/C=N/NC(=O)CCn2nnc3ccccc32)cc1	3.72%
